# From PubChem BioAssay (Tox21)
# Records with an inconclusive call do not appear. Calls of active or inactive are those of the source. The call rests on the fitted dose curve; in most records, active means well fitted cell-killing curve with a large enough effect in the repeat runs; inconclusive means weak or mixed curves, or effect the other way; inactive means flat fitted curve, though single readings scatter.
# Test: qHTS RealTime-Glo MT Cell Viability Assay in HEK293 cells - 16 hour (AID 1224872); further: top concentration of the series differs between compounds; nearly all actives have a fitted effect of over 50% in size
# Settings: RealTime-Glo luminescence; series mostly up to 76.8 µM; activity change, negative = cytotoxicity: at the top concentration
# Description: National Center for Advancing Translational Sciences [NCATS]
# NIH Chemical Genomics Center [NCGC]
# U.S. Environmental Protection Agency [EPA]
# National Institutes of Environmental Health Sciences [NIEHS]
# National Toxicology Program [NTP]
# U.S. Food and Drug Administration [FDA]
# Measure of cell viability is critical in the cell-base assay. Analysis of cell viability is necessary for the characterization of cell responses to cytotoxic drugs and environmental stress. A RealTime-Glo MT Cell Viability Assay to monitor cell viability in real time of continues cell culture during 40 hours of compound treatment was used to screen Tox21 10K library compounds in Hek293 cells. The RealTime-Glo MT Cell Viability Assay is a nonlytic, homogeneous, bioluminescent method to measure cell viability in real time using a simple, plate-based method. The assay involves adding NanoLuc luciferase and a cell-permeant prosubstrate to cells in culture. Viable cells reduce the proprietary prosubstrate to generate a substrate for NanoLuc luciferase. This substrate diffuses from cells into the surrounding culture medium, where it is rapidly used by the NanoLuc Enzyme to produce a luminescent signal. The signal correlates with the number of viable cells, making the assay well suited for cytotoxicity studies.
# Tox21 Assay Protocol Summary:
# The mixture of Hek293 cell suspension and reagents were dispensed at 600cells/6 ul/well in 1536-well tissue culture treated black solid bottom plates using a Multidrop dispenser. After the assay plates were incubated at a 37 C/5% CO2 incubator for 5 hours, 23 nL of compounds dissolved in DMSO, positive and negative controls was transferred to the assay plate by a pintool work station. The plates were incubated at 37 C for 40 hours. The luminescence intensity were measured at 0h, 8h, 16h, 24h, 32h and 40h time points using ViewLux plate reader during compound treatment.
# On the % scale 0 is the no-effect control and ±100 the full control effect.
SMILES,"activity change, negative = cytotoxicity",outcome
O=S(=O)(c1ccc(O)cc1)c1ccc(O)cc1,-11.5% (inactive),
CCNc1nc(NC(C)C)nc(SC)n1,,inactive
COC(=O)c1ccccc1N,,inactive
CC(Oc1ccc(Cl)cc1Cl)C(=O)O (stereo not given),,inactive
CN1C(=O)CN=C(c2ccccc2)c2cc(Cl)ccc21,,inactive
O=NN1CCCC1,-1.55% (inactive),
ClCCBr,,inactive
Nc1ccc(Cc2ccc(N)cc2)cc1,,inactive
CNC(=O)Oc1ccccc1OC(C)C,,inactive
C=C(C)CCl,7.57% [at 6.97 µM] (inactive),
CC(C)C#N,,inactive
CON(C)C(=O)Nc1ccc(Cl)c(Cl)c1,-21.1% (inactive),
Cc1[nH]c(=O)n(C(C)(C)C)c(=O)c1Cl,,inactive
CCOP(=S)(OCC)SCCSCC,,inactive
Clc1ccccc1Cl,,inactive
ClCc1cccnc1,,inactive
CCC[N+](=O)[O-],11.8% (inactive),
CCC12COCN1COC2,,inactive
CN(N=O)c1ccccc1,,inactive
Clc1cccc(Cl)c1Cl,2.43% (inactive),

SMILES,"activity change, negative = cytotoxicity",outcome
CC(NC(C)(C)C)C(=O)c1cccc(Cl)c1 (stereo not given),,inactive
OCCN(CCO)CCO,,inactive
CN(C)CCO,,inactive
CN(C)N=O,,inactive
O=[N+]([O-])c1ccccc1,,inactive
C#CC(C)(C)NC(=O)c1cc(Cl)cc(Cl)c1,-6.02% (inactive),
CCOP(OCC)OCC,,inactive
CCCCCCCCCl,,inactive
CN=C=S,,inactive
CCN(CC)c1ccccc1,,inactive
CCC[CH2][Sn]([Cl])([Cl])[Cl],,inactive
CC(C)NC(=O)N1CC(=O)N(c2cc(Cl)cc(Cl)c2)C1=O,,inactive
COC(=O)NS(=O)(=O)c1ccc(N)cc1,,inactive
CC(C#N)CCC#N (stereo not given),,inactive
CCN(CC)CCO,,inactive
CCCN(CCC)N=O,,inactive
c1ccc2c(c1)oc1ccccc12,,inactive
O=C(O)c1ccccn1,,inactive
BrCCBr,,inactive
O=C(NC(=O)c1c(F)cccc1F)Nc1cc(Cl)c(OC(F)(F)C(F)C(F)(F)F)cc1Cl (stereo not given),,inactive
